MITF inh: inhibitors of human MITF; actives 0.91% (n = 650,000); inhibition, % at 2.6 µM; AID 1259374; AlphaScreen MITF homodimerization, bead proximity signal; O75030; in the data active means inhibition above about 50%
GPR151 activ: activates the human receptor GPR151 | PathHunter beta-arrestin GPR151 cells, luminescence | activation, % at 11.2 µM | actives 1% (n = 650,000); in the data active means activation above about 4.9%
Target sequence (Q8TDV0 whole entry, looked up): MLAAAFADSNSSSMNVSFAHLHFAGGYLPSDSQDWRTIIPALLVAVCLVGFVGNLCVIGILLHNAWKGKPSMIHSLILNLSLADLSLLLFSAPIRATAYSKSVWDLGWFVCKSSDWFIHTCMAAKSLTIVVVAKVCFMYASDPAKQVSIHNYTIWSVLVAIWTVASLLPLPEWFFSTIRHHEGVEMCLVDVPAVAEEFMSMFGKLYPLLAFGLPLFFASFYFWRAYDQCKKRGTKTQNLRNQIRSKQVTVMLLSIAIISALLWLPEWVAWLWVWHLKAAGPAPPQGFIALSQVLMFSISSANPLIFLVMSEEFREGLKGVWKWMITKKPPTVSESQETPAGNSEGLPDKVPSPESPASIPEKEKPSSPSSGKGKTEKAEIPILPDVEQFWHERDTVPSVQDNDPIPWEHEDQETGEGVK
FBW7 act: activators of human E3 ligase FBW7; Q969H0; AlphaScreen FBW7–phospho-cyclin E peptide binding, activator screen; normalized activity (activation), % at 26.1 µM; actives 0.13% (n = 650,000); in the data active means normalized activity above about 1.9%;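 further: purified mutant Fbw7 with reduced substrate affinity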
TEAD-YAP block: TEAD-YAP interaction inhibition; HEK-TIYL cells, TEAD-Gal4/YAP UAS-luciferase luminescence; inhibition, % at 9.12 µM; actives 1.4% (n = 640,000); in the data active means inhibition above about 32%
A number is an active result; – = inactive. An excerpt weighted towards active compounds, which were near 3.4% of everything screened.

SMILES	MITF inh	GPR151 activ	FBW7 act	TEAD-YAP block
S=c1[nH]c2ccccc2n2c(=S)[nH]nc12	–	–	–	–
Cc1ccc(-c2nnc(Nc3ccc(C(=O)Nc4ccccc4)cc3)c3ccccc23)cc1S(=O)(=O)N1CCOCC1	–	–	–	–
COCCCNC(=O)Nc1nnc(N(C)Cc2ccccc2)s1	–	–	–	–
CCOC(=O)C(C#N)C(=O)c1ccc(N2C(=O)c3ccccc3C2=O)cc1 (stereo unspecified)	–	–	–	–
c1ccc2[nH]c(CNc3cc(-c4ccc(N5CCOCC5)nc4)ncn3)nc2c1	–	–	–	–
CCOc1ccc(C2C(C#N)=C(N)N(c3ccc(OC)cc3)C3=C2C(=O)CC(C)(C)C3)cc1 (stereo unspecified)	–	–	–	46.6
CN(C)c1ccc(-c2nc3ccc(N)cc3[nH]2)cc1	–	–	–	78
COCCCNc1ncnc2c1cnn2-c1ccccc1	–	–	–	43
O=C(O)CCc1ccc(-c2cnn3c(NCc4ccco4)ccnc23)cc1	–	–	–	33
Cc1ccc(C)c(S(=O)(=O)N2CCCC(CNC(=O)c3cc(C)on3)C2)c1 (stereo unspecified)	–	–	–	–
CCOc1ccc(Nc2nc(-c3c(C)nc4ncccn34)cs2)cc1	–	–	–	58
CC(=O)C1=C(O)C(=O)N(c2nc3ccccc3s2)C1c1ccc(Cl)cc1Cl (stereo unspecified)	–	–	–	65.5
COc1cccc(Nc2nc(-c3ccc(OC)cc3OC)cs2)c1	–	–	–	64
CCNC(=O)COC(=O)c1ccc(Cl)c(N)c1	–	–	–	–
CC(C)(C)c1ccc(C(=O)Nc2ccccc2C(N)=O)cc1	–	–	2.1	56
COc1ccccc1C(=O)NC(=S)Nc1ccc(NC(C)=O)cc1	–	–	–	–
O=C(Nc1cc([N+](=O)[O-])ccc1F)c1ccc(Br)cc1	–	–	–	39
COCCNc1ccc2ncc(-c3ccccc3F)n2n1	–	–	–	49
Cc1ccc(C)c(NC(=O)C2CC3c4ccccc4C2c2ccccc23)c1 (stereo unspecified)	–	–	2.0	–
COc1cc(Nc2nc(Nc3ccc(-n4ccnc4)cc3)nc3c2ncn3C(C)C)cc(OC)c1OC	–	–	–	40
Cc1ccc(Cl)cc1NC(=O)CN(c1ccc(Cl)cc1)S(C)(=O)=O	–	–	–	–
CCOc1ccccc1N1CCN(Cc2cc(OC)c(O)c(OC)c2)CC1	–	–	–	–
C=CCOc1ccc(C2C3=C(CCCC3=O)OC3=C2C(=O)CCC3)cc1OCC	–	–	–	–
COc1cccc(/C=C2\SC(=S)N(CCCCCC(=O)O)C2=O)c1	–	–	–	66
Cc1nnc(NC(=O)C(C)N2CCN(C)CC2)s1 (stereo unspecified)	–	–	–	–
SMILES	MITF inh	GPR151 activ	FBW7 act	TEAD-YAP block
CC1(C)CC(=O)C/C(=N/NC(=O)C2CC23CCC3)C1 (stereo unspecified)	–	–	–	–
c1ccc(-c2nc(NCCCn3ccnc3)cc(-c3ccncc3)n2)cc1	–	–	–	–
COc1cc(C(=O)NCc2ccccc2)ccc1OC(C)=O	–	–	–	–
CC1=C(C(=O)OCCOc2ccccc2)C(c2coc3ccc(Cl)cc3c2=O)C2=C(CCCC2=O)N1 (stereo unspecified)	–	–	–	–
COc1ccc(NC(=O)CNC(=O)c2nn(-c3ccc(OC)c(OC)c3)c(=O)c3ccccc23)cc1OC	–	–	–	34
CC1CN2c3ccccc3C(C)(C)C2(/C=C/c2ccc(N(C)C)cc2)NC1=O (stereo unspecified)	–	–	–	39
COc1cc2nc(CN3c4ccccc4CC3C)[nH]c(=O)c2cc1OC (stereo unspecified)	–	–	–	48
COc1ccc(-c2nnc(SCC(=O)Nc3ccc(N)cc3)n2-c2ccccc2)cc1	–	–	6.5	–
COCc1cc(CN2CCN(c3ccccc3OC)CC2)c(O)c2ncccc12	107	–	–	42
COc1cc(CN2CCN(Cc3cccc(C)c3)CC2)cc(OC)c1	–	–	–	–
COC(=O)c1ccccc1NC(=O)CCOc1ccc(OC)cc1	–	–	–	33
Oc1ccc(CCNc2nc(Nc3ccc(-n4ccnc4)cc3)nc3c2ncn3-c2ccsc2)cc1	–	–	–	62
c1cncc(-c2cc(NCCCn3ccnc3)nc(-c3ccncc3)n2)c1	–	–	–	–
CC(=O)c1ccc(OCCCCN2CCCC2)cc1	–	–	–	–
CCOc1ccc2nc(SCCC(=O)Nc3ccccc3)sc2c1	–	–	–	36
CCc1ccc(CN2CCC(C(=O)N3CCN(CC)CC3)CC2)cc1	–	–	–	–
CCC1CCCCN1C(=O)Cn1c(=O)n(-c2ccc(F)cc2)c(=O)c2sccc21 (stereo unspecified)	–	–	–	–
COc1cccc(CN2CCN(Cc3ccco3)CC2)c1OC	–	–	–	–
CCCCCCOc1ccc(/C=C(\C#N)C(=O)NCC2CCCO2)cc1OC (stereo unspecified)	–	–	2.0	–
COc1ccc(CN2CCN(Cc3ccc(SC)cc3)CC2)c(OC)c1OC	–	–	–	–
COc1ccc(C2=NOC(C(=O)NCc3ccc(F)cc3)C2)cc1OC (stereo unspecified)	–	–	–	50
COc1ccc(OC)c(CN2CCN(C(=O)c3c(OC)cccc3OC)CC2)c1	–	–	–	–
N#Cc1ccc(CSC2=Nc3ccccc3C3CC=NN23)cc1 (stereo unspecified)	–	–	–	–
CC(=O)c1cccc(NC(=O)CSc2nnc(Nc3ccc(C)cc3)s2)c1	–	–	–	–
CN(C)c1cccc(Nc2nc(NC3CC3)c3ncn(-c4ccsc4)c3n2)c1	–	–	–	33
SMILES	MITF inh	GPR151 activ	FBW7 act	TEAD-YAP block
Cc1ccccc1-c1nc(CSCC(=O)N2CCCC2)c(C)o1	–	–	–	56
Cc1nc(CC(=O)c2ccc(O)c(O)c2O)cs1	79	–	–	–
Cc1cc(NC(=O)/C=C/c2ccccc2)ccc1O	–	–	–	73
Cc1ccnc(NC(=O)C(C)N2Cc3ccccc3C2=O)c1 (stereo unspecified)	–	–	–	89
COc1ccc(N2CCN(C(=O)c3sc4nc(C)[nH]c(=O)c4c3C)CC2)cc1	–	–	–	–
COc1cc(CNc2nccn3c(-c4cccc(O)c4)cnc23)cc(OC)c1OC	–	–	2.1	–
CN(C)C(=O)C(=O)Nc1ccc(Cl)c(C(=O)N2CCC(Oc3ccc(Cl)cn3)CC2)c1	–	–	–	48.4
CCc1ccc2nc(N3CCCC(C(=O)O)C3)sc2c1 (stereo unspecified)	–	–	–	58
Nc1nc(SCC(=O)NC2CCCCCCC2)n[nH]1	–	–	–	–
CCOc1ccc(C2C(C(=O)OCCSCC)=C(C)NC3=C2C(=O)C(C(=O)OC)C(C)C3)cc1 (stereo unspecified)	–	–	–	–
CCOC(=O)c1cnn(-c2cc(C)ccc2C)c1CNCc1ccc(S(N)(=O)=O)cc1	–	–	–	–
COc1ccc(C(=O)Nn2c(SCC(=O)NCCc3ccccc3)nc3ccccc3c2=O)cc1	–	–	–	71

High-throughput results (PubChem)
